Results as given in the supplement of paper PMC3334620.
Whole data set: some 33,000 sequences, median “E-score (-0.5 to 0.5)” near -0.032, cut for the highest 2% near 0.36. The sample holds the highest values, similar sequences and a random draw of the others, so the mix is not that of the screen.

Target: T1, Sko1 (UniProt Q02100)
T1 sequence: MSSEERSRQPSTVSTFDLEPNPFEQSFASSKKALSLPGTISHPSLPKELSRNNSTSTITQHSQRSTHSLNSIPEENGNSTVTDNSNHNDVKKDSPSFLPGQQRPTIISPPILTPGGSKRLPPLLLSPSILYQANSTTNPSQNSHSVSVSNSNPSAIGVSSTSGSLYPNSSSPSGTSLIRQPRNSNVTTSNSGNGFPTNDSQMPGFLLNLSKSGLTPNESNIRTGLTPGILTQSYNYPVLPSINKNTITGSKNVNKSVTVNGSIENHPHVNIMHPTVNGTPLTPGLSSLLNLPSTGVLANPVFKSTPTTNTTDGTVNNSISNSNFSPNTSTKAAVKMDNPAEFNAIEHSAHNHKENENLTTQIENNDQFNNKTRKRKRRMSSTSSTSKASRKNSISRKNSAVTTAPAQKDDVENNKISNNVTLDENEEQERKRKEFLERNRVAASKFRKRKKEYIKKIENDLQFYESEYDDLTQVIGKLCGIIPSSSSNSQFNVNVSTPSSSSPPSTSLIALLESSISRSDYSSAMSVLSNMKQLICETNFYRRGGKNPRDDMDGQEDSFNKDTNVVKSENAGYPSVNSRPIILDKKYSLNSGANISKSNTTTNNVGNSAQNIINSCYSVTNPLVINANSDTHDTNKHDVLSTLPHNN
Test: PBM E-score (8-mer binding enrichment) (E-score (-0.5 to 0.5)); higher = stronger / more preferred TF binding
Conditions: protein concentration: 200 nM; construct: GST-full length
Procedure, shortened: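 The E-score, a modified Wilcoxon-Mann-Whitney statistic, was computed by the Universal PBM Analysis Suite for every ungapped eight-base word pooled with its reverse complement. Scans behind it were normalised with masliner after bound GST-tagged yeast transcription factors were detected with fluorescent anti-GST. The proteins, at about 100-200 nM, had been applied to universal all-10-mer Agilent arrays made double-stranded by primer extension.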

Sequence	PBM E-score
CCTCGTCG	-0.233
CAACGTCC	-0.0395
CGATCTAA	0.0385
CACTATCC	-0.124
CCACCAAG	-0.374
GGTAACAC	0.0477
TACACGAA	0.251
TAAACGAA	0.116
CCCACGGC	-0.145
CCGTACGA	0.0901
GTCGCGTA	0.363
ATAACGGG	0.00173
ATTTTACC	0.252
CATACGAA	0.308
AATCTGCC	-0.0515
CTGTCATC	0.0473
AGCGACAG	-0.155
AACAGAGG	-0.205
ATTTTGGC	0.11
CGCACGTC	0.333
AGTAAGAG	-0.117
GCGTCAAA	0.274
AGGCCCCG	-0.372
ACTCGCCT	-0.196
GAGACCGC	-0.32

Sequence	PBM E-score
GCGGACGC	-0.0227
CGTAATGA	0.461
GCCTCAGA	-0.148
CTCGGTAC	-0.0539
AGTCAATC	0.017
GACGAATA	0.297
ATACGCGC	0.188
TCGGCTCA	-0.111
ACTTAGCG	0.0634
GGTCGTAA	0.249
CCCGTCAA	-0.0876
TCGTAAGA	0.199
ACGTTTAA	0.406
GGGCTAAA	-0.182
ACGTAGAA	0.434
AAACGTCA	0.47
ATGTATAC	0.247
CGTGCGAC	0.0911
CGTAATGC	0.454
CACGTCCA	0.254
GGACGTGA	0.181
GGGTCATA	-0.0307
CCGTCAAG	-0.0482
GCACCTGC	-0.202
ATGCGTCC	-0.124

Sequence	PBM E-score
ACGTGGCT	0.321
GTAACGAA	0.216
AAACAATC	0.0366
TTCGTAAA	0.32
CCTGCGGC	-0.427
AGAAGTGG	-0.19
ACACGGGG	-0.242
ACGTCAAA	0.447
AAAGTATT	0.0493
AAGCGTAA	0.241
GTGTAATA	0.221
CGATGGAA	0.106
CACTTACG	0.382
ACCTCCAA	-0.189
AATATGAG	0.146
AGTGCGTA	0.376
CAGGGAAG	-0.212
ATCGTAAC	0.241
ATGTCATG	0.403
AAAGACGT	0.448
CGTGACGA	0.411
AGTGACCC	-0.23
AATGACCA	0.0136
ACTGAAGT	-0.0247
ACGACGAC	0.00819

Sequence	PBM E-score
AAGGTGCT	-0.238
GGAACTAA	-0.0195
CGATGACG	0.482
ATTGACGG	0.0348
ATGTTTTG	0.109
CAGGCCCC	-0.271
GGGGTAGA	-0.0788
ACCGTAGT	-0.122
CTGGCAAC	-0.23
AGTGACGA	0.419
ATGTCGGC	-0.12
AATCCCGA	0.105
GCGTTTTA	0.125
GTCGATCA	-0.0654
TACGTGGA	0.424
ACCAGAGT	-0.256
GCGTAGAA	0.178
AATAACGT	0.426
TCACGTCA	0.484
CTGCGTCC	-0.112
ATGATGAG	0.275
CACGCACC	0.115
ACTAGTGC	-0.13
TCCGTCAA	0.0302
GTAATTAC	0.367

Sequence	PBM E-score
AATCCTGG	-0.199
TAATGAAA	0.24
ACGTAAGA	0.476
AGAGTCAT	-0.0362
ACGATTCG	0.059
GTGCCAAA	-0.0151
AACGCACA	0.161
ACAAACCA	-0.0895
AGTCATCC	-0.0488
ACCTGCAT	-0.13
CGTCATTC	0.482
GATATGAC	0.326
GTGCGTGA	0.274
GCACGTCC	0.0489
CGTGACCA	-0.0216
CGTAAGAG	0.376
GTCATCAC	0.368
ACAGGAGT	-0.0316
GGTACGAA	0.19
CTGGCGTC	0.0837
GATACGCA	0.351
CGTCAACA	0.323
GTCATTAA	0.393
CACTTACC	0.109
AAGGCACG	0.132

Sequence	PBM E-score
GGTACGGA	-0.174
GCGTCGAC	0.0596
AGACTACG	0.136
AAGACCTG	-0.147
AAACGTGA	0.308
ATGACCCG	-0.254
TTCGTCAA	0.297
GCTATGAC	0.364
AATCGACG	0.295
CCCGTAGC	-0.291
ACCGACGG	-0.181
GCCGCTCC	-0.396
AGTTGTGA	0.0903
GCGTGTGA	0.107
AGTCACCA	-0.269
ATTACGGC	0.303
AGCGTATA	0.15
CCGTACCG	-0.208
AGGCAAGC	-0.126
ATACCGTG	-0.0765
TAATGCAA	0.0655
AATACTTA	0.178
ACAACGTC	0.368
GGCGTATA	0.148
ATACGTTG	0.391

Sequence	PBM E-score
AAGCTCGG	-0.169
ACGTGCCA	0.396
ACGTGAAA	0.386
CCATTACA	0.089
CGCTGTGC	-0.202
GTAATTAA	0.237
GTAACGCA	0.217
CGCTGAGA	-0.0923
AATCACGC	0.205
CCACGTAA	0.456
CTTACTTA	0.0934
ACGGCTCG	-0.0111
ACCGTATG	0.105
ATCCACGC	-0.0735
ACGTGAAC	0.311
TGTATTAA	0.182
AACACCAA	0.109
GCCTAGAA	-0.121
AGGTCAAT	0.0656
CTTCCTAC	-0.225
AGCGTAGA	-0.0243
AGGTACCT	-0.19
ACTGCGTC	0.284
TACGTTAA	0.413
GTCGAGAA	0.107
